Growth data for eight compounds are collected here from PubChem BioAssay (NCI).

Test systems include NCI-H23 lung; NCI-H226 lung; NCI-H322M lung; HOP-62 NSCLC; NCI-H460 lung; HOP-92 NSCLC; NCI-H522 lung; A549/ATCC NSCLC; 786-0 renal; DU-145 prostate; K-562 leukemia; MALME-3M melanoma; MDA-MB-231 breast; RXF 393 renal; SF-268 CNS; SF-295 CNS; SF-539 CNS; UACC-257 melanoma; M14 melanoma; COLO 205 colon.
Test in all cases: NCI-60 one-dose screen, 48 h (100 = growth as untreated, 0 = no growth, -100 = all killed)
Conditions in all cases: 10 µM unless noted

Compounds without any hit were thinned out: in the full panel of roughly 83,000, 20% have a hit.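 Activity criterion: percent growth below 10, measured after cells in 96-well plates were exposed to a single compound concentration for 48 hours.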 A number with no mark means an inactive call. Calls of active or inactive are those of the source.

For the compound `COc1cc2cc(CN3CCN(c4nccc(-c5ccc6ccccc6c5)n4)CC3)c(=O)[nH]c2cc1OC`, the growth was 97.3% in the experiment with NCI-H23 lung; 96.5% in the experiment with NCI-H226 lung; 98.4% in the experiment with NCI-H322M lung; 96.2% with HOP-62 NSCLC; -35.9% (active) in the experiment on NCI-H460 lung; 98.4% with HOP-92 NSCLC. Further, the growth is 85.6% in the experiment with NCI-H522 lung; 2.34% (active) in the experiment with A549/ATCC NSCLC; 32.7% in the experiment on 786-0 renal; 74% in the experiment on DU-145 prostate; 13.6% in the experiment with K-562 leukemia; 103% with MALME-3M melanoma. Also, the growth in the experiment with MDA-MB-231 breast was 73.8%; in the experiment with RXF 393 renal it was 81.8%; in the experiment with SF-268 CNS it was 94%; in the experiment with SF-295 CNS it was 101%; in the experiment with SF-539 CNS, 110%; in the experiment with UACC-257 melanoma, 77%. The growth in the experiment with M14 melanoma was 109%.
Turning to `COc1ccc(CNCCN2C(=O)c3ccc4c5c(ccc(c35)C2=O)C(=O)N(CCNCc2ccc(OC)c(OC)c2OC)C4=O)c(OC)c1OC`, the growth is -42.8% (active) in the experiment on NCI-H23 lung; -13.7% (active) in the experiment on NCI-H226 lung; -1.94% (active) in the experiment with NCI-H322M lung; 20% with HOP-62 NSCLC; -21.2% (active) with NCI-H460 lung; 5.62% (active) in the experiment with HOP-92 NSCLC. Moreover, the growth with NCI-H522 lung is -78% (active); in the experiment with A549/ATCC NSCLC, -39.9% (active); in the experiment with 786-0 renal it was 8.05% (active); with DU-145 prostate, -41.7% (active); with K-562 leukemia it was -10.8% (active); in the experiment with MALME-3M melanoma, -73% (active). Besides, the growth with MDA-MB-231 breast was -8.31% (active); in the experiment with RXF 393 renal, -32.3% (active); in the experiment on SF-268 CNS it was -2.06% (active); in the experiment with SF-295 CNS, -44.8% (active); in the experiment on SF-539 CNS it was -47.7% (active); with UACC-257 melanoma it was -85.1% (active). Besides, the growth with M14 melanoma is -58.3% (active).
Regarding `O=C1Nc2ccc(F)cc2/C1=C\c1c(-c2ccccc2)nc2ccccn12`, the growth in the experiment on NCI-H23 lung was 53.4%; in the experiment on NCI-H226 lung it was 91.5%; with NCI-H322M lung it was 76.3%; with HOP-62 NSCLC it was 72.5%; in the experiment on NCI-H460 lung, 81.5%; with HOP-92 NSCLC, 72.7%. In addition, the growth is 21.3% with NCI-H522 lung; 71.7% in the experiment with A549/ATCC NSCLC; 75.4% with 786-0 renal; 91.9% with COLO 205 colon; 86.5% with DU-145 prostate; 67.5% with MALME-3M melanoma. Further, the growth in the experiment with MDA-MB-231 breast is 73.4%; in the experiment with RXF 393 renal, 50.8%; in the experiment with SF-268 CNS, 79.5%; in the experiment with SF-295 CNS it was 57%; in the experiment on SF-539 CNS, 73.3%; in the experiment with UACC-257 melanoma, 90.7%. Further, the growth in the experiment on M14 melanoma was 48.7%.
Regarding `C=C(C)[C@@H]1CC[C@]2(C(=O)N3CCN(C)CC3)CC[C@]3(C)[C@H](CC[C@@H]4[C@@]5(C)C/C(=C/c6ccncc6)C(=O)C(C)(C)[C@@H]5CC[C@]43C)[C@@H]12`, the growth in the experiment on NCI-H23 lung was 74.4%; with NCI-H226 lung it was 61.9%; with NCI-H322M lung, 85.4%; with HOP-62 NSCLC, 85.1%; in the experiment on NCI-H460 lung, 37.2%; in the experiment on HOP-92 NSCLC, 39.7%. Further, the growth in the experiment on NCI-H522 lung is 47.6%; in the experiment on A549/ATCC NSCLC it was 40.4%; with 786-0 renal, 65%; in the experiment with DU-145 prostate, 72.7%; in the experiment on K-562 leukemia it was 21%; in the experiment on MALME-3M melanoma it was 62%. Further, the growth with MDA-MB-231 breast is 74.3%; in the experiment on RXF 393 renal, 49.4%; in the experiment on SF-268 CNS it was 62.3%; with SF-295 CNS, 75.2%; in the experiment with SF-539 CNS, 73.4%; in the experiment with UACC-257 melanoma, 56.9%. For the same compound, in the experiment on M14 melanoma, the growth is 68.5%.
As for `Cn1cc(-c2nc(-c3c[nH]c4c(Cl)nccc34)cs2)c2cc(Br)ccc21`, the growth with NCI-H23 lung was 99.8%; in the experiment with NCI-H226 lung, 81.4%; in the experiment on NCI-H322M lung, 93.2%; in the experiment on HOP-62 NSCLC, 82%; with NCI-H460 lung, 80.2%; in the experiment with HOP-92 NSCLC, 91.2%. Moreover, the growth is 78.7% in the experiment on NCI-H522 lung; 66.6% in the experiment on A549/ATCC NSCLC; 84.6% in the experiment on 786-0 renal; 90.4% in the experiment on COLO 205 colon; 80.3% in the experiment on DU-145 prostate; 118% in the experiment with MALME-3M melanoma. Further, the growth with MDA-MB-231 breast is 96.9%; with RXF 393 renal it was 95.9%; in the experiment with SF-268 CNS it was 105%; in the experiment with SF-295 CNS, 91.4%; with SF-539 CNS, 82.5%; with UACC-257 melanoma, 54.1%. For the same compound, the growth in the experiment on M14 melanoma was 73.5%.
For the compound `COc1c(Cl)c2c(c(OC)c1OC)-c1ccc(SC)c(=O)cc1[C@@H](NC(=O)OCC(F)(F)F)CC2`, the growth is 34.1% in the experiment on NCI-H23 lung; 16.4% in the experiment on NCI-H226 lung; 33.6% in the experiment on NCI-H322M lung; 34.3% in the experiment on HOP-62 NSCLC; 2.44% (active) in the experiment with NCI-H460 lung; 23.4% in the experiment with HOP-92 NSCLC. Further, the growth in the experiment with NCI-H522 lung was 17.9%; with A549/ATCC NSCLC, 22.2%; in the experiment on 786-0 renal, 11%; in the experiment with DU-145 prostate it was -6.54% (active); in the experiment on K-562 leukemia it was 7.39% (active); in the experiment with MALME-3M melanoma, 34.9%. Besides, the growth is -1.03% (active) with MDA-MB-231 breast; 18.7% in the experiment with RXF 393 renal; 27.2% with SF-268 CNS; 15% with SF-295 CNS; -19% (active) in the experiment on SF-539 CNS; 70.5% in the experiment with UACC-257 melanoma. Moreover, in the experiment with M14 melanoma, the growth was 0.43% (active).
For the compound `CCCCC/C=C/C(C)=C/C1CC(C)C/C=C/CCC(O)C(OC(N)=O)CCC(C)CC(O)C(C)C(=O)O1` (stereo unspecified), the growth with NCI-H23 lung was 97.6%; in the experiment on NCI-H226 lung it was 104%; in the experiment with NCI-H322M lung, 101%; in the experiment on HOP-62 NSCLC it was 82.7%; with NCI-H460 lung, 67%; in the experiment with HOP-92 NSCLC, 24.5%. Also, the growth in the experiment with NCI-H522 lung was 79.2%; with A549/ATCC NSCLC it was 85%; in the experiment with 786-0 renal it was 77.9%; with COLO 205 colon, 121%; in the experiment on DU-145 prostate, 79.5%; with MALME-3M melanoma it was 101%. The growth was 110% with RXF 393 renal; 104% with SF-268 CNS; 59.2% in the experiment with SF-295 CNS; 106% in the experiment on SF-539 CNS; 88.1% with UACC-257 melanoma; 72.9% in the experiment on M14 melanoma.
As to `C=C(C)[C@@H]1CC[C@]2(C(=O)N[C@H](CO)Cc3ccccc3)CC[C@]3(C)[C@H](CC[C@@H]4[C@@]5(C)CCCNC(C)(C)[C@@H]5CC[C@]43C)[C@@H]12`, the growth with NCI-H23 lung is -71.9% (active); with NCI-H226 lung it was -55.7% (active); with NCI-H322M lung it was -86% (active); in the experiment with HOP-62 NSCLC, -86.2% (active); in the experiment with NCI-H460 lung it was -86.2% (active); in the experiment with HOP-92 NSCLC it was -88.5% (active). Moreover, the growth in the experiment on NCI-H522 lung is -79.2% (active); with A549/ATCC NSCLC it was -83.1% (active); with 786-0 renal it was -90.7% (active); in the experiment on COLO 205 colon it was -83.4% (active); with DU-145 prostate it was -87.4% (active); in the experiment with MALME-3M melanoma, -82.9% (active). For the same compound, the growth with MDA-MB-231 breast was -87.1% (active); in the experiment on RXF 393 renal, -91.5% (active); with SF-268 CNS, -81.2% (active); in the experiment on SF-295 CNS, -91.8% (active); with SF-539 CNS, -87.7% (active); in the experiment with UACC-257 melanoma, -88.8% (active). The growth in the experiment on M14 melanoma is -90.2% (active).
